Values without a mark were called inactive. No rule for the calls is given here.
These compounds were tested against Pantothenate synthetase (Mycobacterium tuberculosis (strain ATCC 25618 / H37Rv)) (UniProt P9WIL5) (assay: Recombinant Mtb pantothenate synthetase (PanC) inhibitors, coupled enzyme, confirmatory (AID 375;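 also: 0% = full reaction with vehicle and 100% = no enzyme background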)). Details: coupled enzyme assay; at 10 µM, active compounds read high.
Pantothenate synthetase (Mycobacterium tuberculosis (strain ATCC 25618 / H37Rv)), sequence (P9WIL5 whole entry, looked up): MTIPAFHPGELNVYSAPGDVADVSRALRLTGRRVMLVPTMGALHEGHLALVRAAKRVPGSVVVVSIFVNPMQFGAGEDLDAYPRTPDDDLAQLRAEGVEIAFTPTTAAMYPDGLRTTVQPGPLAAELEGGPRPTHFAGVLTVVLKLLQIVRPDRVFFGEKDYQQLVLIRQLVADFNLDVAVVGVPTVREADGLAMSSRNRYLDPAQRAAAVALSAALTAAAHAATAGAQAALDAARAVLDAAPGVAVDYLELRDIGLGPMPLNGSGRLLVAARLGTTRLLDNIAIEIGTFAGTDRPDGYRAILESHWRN

In order of rising inhibition:
1. C=C1[C@@H](C)C2[C@H](Cc3ccccc3)NC(=O)[C@]23OC(=O)CC[C@H](O)CCC[C@H](C)C/C=C/[C@H]3[C@@H]1O (stereo not given in full)  0%
2. CCN1CCN(CCNC(=O)c2cn(C(C)c3ccccc3F)nn2)CC1 (stereo not given)  0%
3. Cc1nnc(SCc2ccccc2)n1N  0%
4. Cn1c(=O)cc(NCCc2ccccc2)[nH]c1=O  0%
5. COc1ccc(-c2nc(C)c(C(C)=O)n2O)cc1OC  0%
6. O=C(C1CCN(S(=O)(=O)c2cnc[nH]2)CC1)N1CCN(c2ncccn2)CC1  0%
7. COc1cc([C@@H]2c3cc4c(cc3[C@H](O)[C@H]3COC(=O)[C@H]23)OCO4)cc(OC)c1OC  0%
8. Cc1ccc(NC(=O)C2CCCN(S(=O)(=O)c3cnc[nH]3)C2)cc1F (stereo not given)  0%
9. CCOc1ccc(Cl)cc1S(=O)(=O)N1CCCC1  0%
10. O=C(CCNC(=O)c1ccc(Br)o1)NC1CCCC1  0%
11. COc1ccc(CN(C(=O)c2ccccc2OC)C2CCS(=O)(=O)C2)cc1 (stereo not given)  0%
12. CCCOc1ccc(N2C(=O)CC(SCCN)C2=O)cc1 (stereo not given)  0%
13. COc1cccc(CNC(=O)C2CCN(c3cnccn3)CC2)c1  0%
14. CCOc1ccc(C2/C(=C(/O)c3ccccc3)C(=O)C(=O)N2CCCN(C)C)cc1OC (stereo not given)  0%
15. Cc1ccc(C(C)C)c(OCCn2c(=O)oc3ccccc32)c1  0%
16. Nc1c(C2=NCCO2)nnn1Cc1ccccc1  0%
17. CCOc1nc(-c2ccccc2O)nc2ccccc12  0%
18. CC1Cc2nc(SCC(N)=O)n(Cc3ccccc3)c(=O)c2S1 (stereo not given)  0%
19. CCOC(=O)c1c(N)c(C#N)nn1-c1ccccc1C(=O)OC  0%
20. CC(O)c1cc2c(cc1NC(=O)c1cnn3c1NC(c1ccco1)CC3C(F)(F)F)OCO2 (stereo not given)  0%
21. Cc1ccc(CS(=O)(=O)Cc2ccc(C(=O)NCc3ccccn3)o2)cc1  0%
22. COc1ccc(N(C)C(=O)CCS(=O)(=O)c2cccc3nonc23)c(OC)c1  0%
23. Cc1ccc(C(=O)Nc2ccc3c(c2)OCO3)o1  0%
24. Oc1ccc2ccccc2c1CN1CCN(c2ccccc2F)CC1  1%
25. O=C1CC(N2CCOCC2)C(=O)N1c1ccc2c(c1)OCO2 (stereo not given)  1%
26. CNC(=O)CSc1nnc(-c2cc3c(C)nn(-c4ccccc4)c3s2)n1C  2%
27. O=C(CSc1nnc(-c2ccccc2Br)o1)Nc1cccc2ccccc12  2%
28. O=C1C/C(=C/NCc2ccccc2)C(=O)N1  3%
29. O=C(NCc1ccco1)c1cccn2c(=O)c3sccc3nc12  4%
30. CCN(CC)C(=O)C1CCCN(c2ncnc3c2cnn3-c2ccc(Cl)cc2)C1 (stereo not given)  4%
31. [O-][n+]1c2c(nn1-c1ccccc1Cl)-c1nonc1CC2  4%
32. O=S(=O)(c1ccc2c(c1)OCCO2)N1CCN(Cc2ccc3c(c2)OCO3)CC1  4%
33. CC1(C)CC(=O)C=C(NCCN2CCN(C(=O)Nc3ccccc3)CC2)C1  5%
34. CCn1c(CSc2nc(C)cc(C)n2)nnc1SCC(=O)Nc1ccccc1  5%
35. CN(CC(=O)Nc1ccc2c(c1)OCCO2)S(=O)(=O)c1ccc(Br)s1  6%
36. COc1ccc(S(=O)(=O)CCC(=O)O)cc1  6%
37. CCOC(=O)c1nnn(-c2nonc2NC(C)=O)c1C  8%
38. CC(C)(C)C1=Nn2c(nnc2-c2n[nH]c3c2CCC3)SC1  8%
39. CC(C)(C)n1nnnc1C(c1cccs1)N1CCN(Cc2ccccc2)CC1 (stereo not given)  12%
40. COc1ccccc1N1CCN(C(=O)C2CC=CCC2C(=O)O)CC1 (stereo not given)  14%

— PubChem BioAssay
